Source: PubChem
GalR3 antagonist – blocks the human galanin receptor 3; hit rate 0.44% among 360,000; inhibition, % at 3 µM; O60755; AID 651719; HEK293 GalR3-CNG cAMP membrane potential fluorescence; galR3 body fused to GalR1 C-terminus;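 active = inhibition above the screen-wide average plus 3 SD, cut at about 13% in these data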;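 note: forskolin and galanin both at EC90 stimulate the cells; cAMP rise reported by CNG channel membrane potential dye signal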
NCOA3 inh – inhibitors of human steroid receptor coactivator 3 (SRC3); hit rate 0.17% among 360,000; HEK293 GAL4-SRC3 luciferase reporter, luminescence; inhibition, % at 3.6 µM; AID 588352; Q9Y6Q9;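 active = inhibition above a per-campaign cutoff, the mean of all compounds plus 3 SD, cut at about 60% in these data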;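 note: higher means less SRC3-driven luciferase light from the GAL4 reporter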
NCOA2 inhibitor – human SRC2 (NCOA2) inhibition; inhibition, % at 9 µM; Q15596; HEK293 GAL4-SRC2 luciferase reporter, luminescence; hit rate 0.17% among 370,000;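 active = inhibition above the mean inhibition of all tested compounds plus 3 SD, set per campaign, cut at about 52% in these data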
COUP-TFII inh – blocks human COUP-TFII nuclear receptor. P24468. HEK293T NGFI-A luciferase reporter, luminescence. inhibition, % at 8.6 µM. hit rate 0.7% among 370,000. AID 686940;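 active = inhibition above a per-plate cutoff, mean inhibition of test wells between control levels plus 3 SD, cut at about 38% in these data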;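 note: cells cotransfected with COUP-TFII expression vector driving the NGFI-A reporter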
Target sequence (P24468 whole entry, looked up): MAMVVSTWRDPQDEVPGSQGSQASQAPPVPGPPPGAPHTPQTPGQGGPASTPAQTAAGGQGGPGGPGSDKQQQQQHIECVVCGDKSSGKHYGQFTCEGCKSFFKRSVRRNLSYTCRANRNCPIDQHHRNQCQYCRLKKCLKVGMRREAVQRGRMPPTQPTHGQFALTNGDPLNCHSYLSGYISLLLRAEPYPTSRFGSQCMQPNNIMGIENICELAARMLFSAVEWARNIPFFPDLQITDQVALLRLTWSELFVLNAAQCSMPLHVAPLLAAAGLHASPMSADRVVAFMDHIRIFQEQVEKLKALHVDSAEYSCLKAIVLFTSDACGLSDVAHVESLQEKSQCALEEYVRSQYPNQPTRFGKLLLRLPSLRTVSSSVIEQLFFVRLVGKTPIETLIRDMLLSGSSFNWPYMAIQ
LRH-1 inv ag – inverse agonists of human LRH-1 (NR5A2) | AID 602396 | hit rate 0.13% among 360,000 | inhibition, % at 3.6 µM | HEK293T StAR-luciferase reporter, LRH-1 transfected, 24 h;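 active = inhibition above the mean inhibition of all tested compounds plus 3 SD, cut at about 73% in these data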
NCOA1 inh – inhibits human SRC1 coactivator | Q15788 | HEK293 GAL4-SRC1 luciferase reporter, luminescence | inhibition, % at 3.6 µM | hit rate 0.12% among 360,000 | AID 588354;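 active = inhibition above the campaign mean plus 3 SD, with each screening campaign given its own cutoff, cut at about 60% in these data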
Gal4-VP16 ctr – counter-screen for COUP-TFII antagonists: inhibitors of VP16; shares compounds with COUP-TFII inh; HEK293 Gal4-VP16 luciferase reporter, luminescence; inhibition, % at 8.5 µM; hit rate 25% among 2,500; AID 687007; in the data active = inhibition above about 13%
COUP-TFII conf – COUP-TFII (NR2F2) inhibition, confirmation assay. shares compounds with COUP-TFII inh. HEK293 NGFI-A luciferase reporter, luminescence. inhibition, % at 8.5 µM. hit rate 45% among 2,500. AID 687008;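 active = mean inhibition over three repeats above a set limit taken from the earlier primary screen, cut at about 38% in these data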
Large screens that a line does not name were inactive (follow-up assays come after a bar, where shown). Shown are actives, neighbours in structure and some others; about 1.1% of the full set was active somewhere.

CN(Cc1nccs1)C(=O)c1cc(COc2cccc3cnccc23)on1	COUP-TFII inh 54 | Gal4-VP16 ctr inactive | COUP-TFII conf 47
CCN(CC(=O)Nc1ccc(NC(C)=O)cc1)C(=O)c1ccc(COc2ccc(C(C)(C)C)cc2)cc1	COUP-TFII inh 51 | Gal4-VP16 ctr inactive | COUP-TFII conf 38
O=C(OCC#CCSc1nnc(-c2cccc3ccccc23)o1)c1ccc(SC(F)(F)F)cc1	none (no result: GalR3 antagonist, NCOA3 inh, NCOA2 inhibitor, LRH-1 inv ag, NCOA1 inh)
COc1ccc(-c2cc(N)n(S(=O)(=O)c3ccc(F)cc3)n2)cc1OC	COUP-TFII inh 45.6 | Gal4-VP16 ctr inactive | COUP-TFII conf inactive
O=C1COc2ccc(C(=O)COC(=O)CCCOc3ccccc3)cc2N1	none
CCN1C(=O)Cc2cc(S(=O)(=O)N3CCOCC3)ccc21	none
Cc1sc2ncnc(NCC(O)c3ccc([N+](=O)[O-])cc3)c2c1C (stereo not drawn)	COUP-TFII inh 63 | Gal4-VP16 ctr inactive | COUP-TFII conf 50
COc1ccc(OCCN2CCN(S(=O)(=O)c3ccccc3C(F)(F)F)CC2)cc1	COUP-TFII inh 41.0 | Gal4-VP16 ctr inactive | COUP-TFII conf inactive
Cn1c2ccccc2c(=O)c2cc(C#CC3(O)CCCCC3)ccc21	COUP-TFII inh 45 | Gal4-VP16 ctr inactive | COUP-TFII conf 38
Cc1ccc(NC(=O)c2cnn(-c3ccccc3)c2C)cc1	none
CCOC(=O)c1c(-c2ccccc2)oc2ccc(O)c(CN3CCN(C)CC3)c12	COUP-TFII inh 37.6 | Gal4-VP16 ctr inactive | COUP-TFII conf inactive
O=C(Nc1ccccc1N1CCCCC1)c1cc(S(=O)(=O)N2CCOCC2)ccc1F	none
O=C(Nc1cccc(O)c1)c1cc(-c2ccc3c(c2)OCO3)on1	COUP-TFII inh 43 | Gal4-VP16 ctr inactive | COUP-TFII conf inactive
COc1cc(-c2cnc3c(NC=O)cc(-c4cccc(C(F)(F)F)c4)cn23)cc(OC)c1OC	COUP-TFII inh 41 | Gal4-VP16 ctr inactive | COUP-TFII conf inactive
C#CCN1CC(N2CCN(CCO)CC2)CS1(=O)=O (stereo not drawn)	none (no result: GalR3 antagonist, NCOA3 inh, LRH-1 inv ag, NCOA1 inh)
Cc1scc(C(=O)N/N=C/c2ccc([N+](=O)[O-])o2)c1C	NCOA2 inhibitor 71, COUP-TFII inh 50 | Gal4-VP16 ctr 57 | COUP-TFII conf 59
Cc1cc(C(=O)Nc2ccc(Cl)cc2)c(C)n1-c1ccccc1	NCOA3 inh 86, NCOA2 inhibitor 76, COUP-TFII inh 86, LRH-1 inv ag 83, NCOA1 inh 85 | Gal4-VP16 ctr 81 | COUP-TFII conf 99
O=C(c1ccc(Cl)c(Cl)c1)N1CCN(c2ccnc3cc(Cl)ccc23)CC1	COUP-TFII inh 54 (no result: GalR3 antagonist, NCOA3 inh, NCOA2 inhibitor, LRH-1 inv ag, NCOA1 inh) | Gal4-VP16 ctr inactive | COUP-TFII conf inactive
COc1ccc(CNn2c(-c3cccs3)nc3ccccc3c2=O)cc1OC	COUP-TFII inh 38 | Gal4-VP16 ctr inactive | COUP-TFII conf inactive
Cc1cc(C)cc(C(=O)NC(=S)Nc2ccc(-c3cc4ccccc4oc3=O)cc2)c1	COUP-TFII inh 39.5 | Gal4-VP16 ctr 17.8 | COUP-TFII conf inactive
COc1cccc2c1C(=O)c1c(O)c3c(c(O)c1C2=O)CC(O)(C(C)=O)CC3OC1CC(N(C)C)C(O)C(C)O1 (stereo not drawn)	NCOA3 inh 85.3, NCOA2 inhibitor 55.3, COUP-TFII inh 53.2, LRH-1 inv ag 96.5, NCOA1 inh 74.6 | Gal4-VP16 ctr 14.8 | COUP-TFII conf inactive
Cc1ccc(C(=O)Nc2ccncc2)cc1S(=O)(=O)N1CCCCC1	COUP-TFII inh 47 | Gal4-VP16 ctr inactive | COUP-TFII conf inactive
COCCCNS(=O)(=O)c1ccc(S(=O)(=O)N2CCCC2)cc1	none
CCCCOCCCNC(=O)C[C@@H]1C[C@]2(C(=O)OCC)CCC3=C2N(CCC3)C1=O	none (no result: GalR3 antagonist, NCOA3 inh, LRH-1 inv ag, NCOA1 inh)
CCc1ccc(/C=C2\SC(=S)N(CCC(=O)Nc3cc(C)on3)C2=O)cc1	none
O=C1CCCCC1Sc1nnc(-c2ccc3c(c2)OCO3)o1 (stereo not drawn)	NCOA2 inhibitor 57, COUP-TFII inh 64 | Gal4-VP16 ctr 22 | COUP-TFII conf 59
COc1ccc(CCNC(=S)c2ccccc2)cc1OC	COUP-TFII inh 38.3 | Gal4-VP16 ctr inactive | COUP-TFII conf inactive
